Sampled rows, rich in hits. Any-hit rate of the full collection: about 3.5%.
MITF inh: human MITF inhibition, primary screen; O75030; AlphaScreen MITF homodimerization, bead proximity signal; inhibition, % at 2.6 µM; 0.91% of 650,000 active; AID 1259374; in the data active means inhibition above about 50%;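 further: 0% = vehicle wells with protein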
TEAD-YAP block: TEAD-YAP interaction inhibition; HEK-TIYL cells, TEAD-Gal4/YAP UAS-luciferase luminescence; inhibition, % at 9.12 µM; 1.4% of 640,000 active; AID 1259422; in the data active means inhibition above about 32%;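 further: 0% = median of test compound wells and 100% = reference inhibitor wells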
FBW7 act: activators of human E3 ligase FBW7. AlphaScreen FBW7–phospho-cyclin E peptide binding, activator screen. normalized activity (activation), % at 26.1 µM. 0.13% of 650,000 active. AID 1259310. Q969H0; in the data active means normalized activity above about 1.9%;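 further: purified mutant Fbw7 with reduced substrate affinity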
Target sequence (Q969H0 whole entry, looked up): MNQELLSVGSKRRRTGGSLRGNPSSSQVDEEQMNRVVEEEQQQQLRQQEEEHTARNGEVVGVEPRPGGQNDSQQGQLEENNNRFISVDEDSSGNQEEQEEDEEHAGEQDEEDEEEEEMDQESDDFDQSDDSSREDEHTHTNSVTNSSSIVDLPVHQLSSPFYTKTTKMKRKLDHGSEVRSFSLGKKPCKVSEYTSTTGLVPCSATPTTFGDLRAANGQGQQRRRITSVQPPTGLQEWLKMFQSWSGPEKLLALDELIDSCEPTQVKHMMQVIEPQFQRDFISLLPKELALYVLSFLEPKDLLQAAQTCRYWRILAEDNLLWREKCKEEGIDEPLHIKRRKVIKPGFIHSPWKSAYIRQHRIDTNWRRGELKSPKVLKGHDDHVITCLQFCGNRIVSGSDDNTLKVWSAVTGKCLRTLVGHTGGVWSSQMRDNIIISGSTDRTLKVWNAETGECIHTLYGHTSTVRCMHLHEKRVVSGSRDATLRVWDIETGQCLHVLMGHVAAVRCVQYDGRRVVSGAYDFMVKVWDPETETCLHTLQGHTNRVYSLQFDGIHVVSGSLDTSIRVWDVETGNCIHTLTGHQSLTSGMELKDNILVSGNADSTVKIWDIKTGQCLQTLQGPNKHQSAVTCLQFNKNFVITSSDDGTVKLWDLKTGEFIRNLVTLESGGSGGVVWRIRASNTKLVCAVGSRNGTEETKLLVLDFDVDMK
GPR151 activ: activators of human GPR151. PathHunter beta-arrestin GPR151 cells, luminescence. 1% of 650,000 active. activation, % at 11.2 µM. Q8TDV0; in the data active means activation above about 4.9%;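 further: 0% = median of compound wells and 100% = cells with positive control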
* marks the source's active call; other numbers are inactive results.

How did Cc1cccc(N2C(=O)CC(Nc3ccc(F)cc3)C2=O)c1 (configuration not stated) do in these assays?
MITF inh: 10; TEAD-YAP block: 9; FBW7 act: 0; GPR151 activ: 0

What do the screens show for `COc1ccc(C2NC(=O)NC(C)=C2C(=O)OCc2ccc3c(c2)OCO3)cc1` (configuration not stated)?
MITF inh: -4; TEAD-YAP block: 67*; FBW7 act: 0; GPR151 activ: 1

Results for COc1ccc(Cl)cc1N1CC(C(=O)Nc2nnc(C)s2)CC1=O (configuration not stated) ?
MITF inh: 13; TEAD-YAP block: -6; FBW7 act: 0; GPR151 activ: -1

How did CCN1C(=O)CS/C1=N/S(=O)(=O)c1ccc(Cl)cc1 do in these assays?
MITF inh: 7; TEAD-YAP block: 14; FBW7 act: 0; GPR151 activ: -1

What do the screens show for `CCOCCCN(C(=S)Nc1ccc(Cl)c(C)c1)C1CCN(C(C)=O)CC1`?
MITF inh: -2; TEAD-YAP block: -5; FBW7 act: 0; GPR151 activ: -1

What do the screens show for `CS(=O)(=O)N(CC(=O)Nc1cccc([N+](=O)[O-])c1)c1ccc2c(c1)OCCO2`?
MITF inh: -6; TEAD-YAP block: 9; FBW7 act: 0; GPR151 activ: -1

What do the screens show for `N#Cc1c(NC(=O)/C=C\C(=O)O)sc2c1CCCCCC2`?
MITF inh: 9; TEAD-YAP block: -2; FBW7 act: 1; GPR151 activ: -1

How did Cc1ccc(C(C)CCN2CCOc3ccc(C(O)c4ccccn4)cc3C2)o1 (configuration not stated) do in these assays?
MITF inh: -6; TEAD-YAP block: 1; FBW7 act: 0; GPR151 activ: 0

Results for Cn1c(/C=N/Nc2nc3ccccc3[nH]2)nc2ccccc21 ?
MITF inh: -24; TEAD-YAP block: 40*; FBW7 act: 0; GPR151 activ: -1

How did c1ccc(-n2cnc3c(NC4CC4)nc(N4CCN(c5ccccn5)CC4)nc32)cc1 do in these assays?
MITF inh: 16; TEAD-YAP block: 37*; FBW7 act: 0; GPR151 activ: -1

How did O=C(/C=C/Nc1ccccc1O)c1ccco1 do in these assays?
MITF inh: 5; TEAD-YAP block: -49; FBW7 act: 0; GPR151 activ: 0

Results for CCN(CC)C1=CC(=[N+]2CCCC2)CC(C)(C)C1 ?
MITF inh: 10; TEAD-YAP block: 60*; FBW7 act: 0; GPR151 activ: 1

How did O=[N+]([O-])c1nn(-c2ccc3c(c2)OCCO3)n(O)c1=Nc1ccccc1 do in these assays?
MITF inh: 0; TEAD-YAP block: 89*; FBW7 act: 0; GPR151 activ: -1

How did CN(C)S(=O)(=O)c1ccc2c(c1)CC(c1nc3ccc(-c4ccncc4)cc3[nH]1)CO2 (configuration not stated) do in these assays?
MITF inh: 19; TEAD-YAP block: 8; FBW7 act: 0; GPR151 activ: 0

What do the screens show for `Cc1ccccc1-n1c(-c2ccc(Cl)cc2Cl)n[nH]c1=S`?
MITF inh: 16; TEAD-YAP block: -3; FBW7 act: 1.9*; GPR151 activ: 1

How did COc1cc2nc(Cl)nc(NCc3cccc(C(F)(F)F)c3)c2cc1OC do in these assays?
MITF inh: -8; TEAD-YAP block: 5; FBW7 act: 0; GPR151 activ: -1

How did O=C1c2ccccc2C(=O)c2c1oc1c3c(ccc21)OCN(CCCN1CCOCC1)C3 do in these assays?
MITF inh: 22; TEAD-YAP block: 81*; FBW7 act: 0; GPR151 activ: -1

Results for NC1=NC(=O)/C(=C/c2ccc(-c3cccc(C(=O)O)c3)o2)S1 ?
MITF inh: 3; TEAD-YAP block: 70*; FBW7 act: 0; GPR151 activ: 0

Results for O=C(NCC1CCCN(Cc2cccn2-c2cccnc2)C1)c1n[nH]c2ccccc12 (configuration not stated) ?
MITF inh: -2; TEAD-YAP block: -7; FBW7 act: 0; GPR151 activ: -2

What do the screens show for `CC(=O)Nc1ccc(Nc2nc(-c3cccc(N)c3)nc3c2ncn3-c2ccccc2)cc1`?
MITF inh: 25; TEAD-YAP block: 41*; FBW7 act: 0; GPR151 activ: 0

Results for COc1ccc(O)c(C2NN=C(c3ccccc3)S2)c1 (configuration not stated) ?
MITF inh: 0; TEAD-YAP block: 42*; FBW7 act: 0; GPR151 activ: -1

What do the screens show for `CCOc1cc(C2Nc3ccccc3-c3nnc(SCc4ccccc4)nc3O2)ccc1O` (configuration not stated)?
MITF inh: 10; TEAD-YAP block: 7; FBW7 act: 0; GPR151 activ: 1

What do the screens show for `COc1ccc(Nc2ccnc3c(-c4ccc(N)cc4)cnn23)cn1`?
MITF inh: 17; TEAD-YAP block: 37*; FBW7 act: 0; GPR151 activ: 0

What do the screens show for `O=C(CSc1ccc(-c2ccc3c(c2)OCO3)nn1)N1CCCC1`?
MITF inh: 1; TEAD-YAP block: 6; FBW7 act: 0; GPR151 activ: -1

How did OC1CCC(Nc2nc(NC3CCN(Cc4ccccc4)CC3)c3ncn(Cc4ccc(C(F)(F)F)cc4)c3n2)CC1 (configuration not stated) do in these assays?
MITF inh: 2; TEAD-YAP block: 49*; FBW7 act: 0; GPR151 activ: 3

What do the screens show for `Oc1c(C(Nc2ccccn2)c2cccnc2)cc(Cl)c2cccnc12` (configuration not stated)?
MITF inh: 85*; TEAD-YAP block: 58*; FBW7 act: 0; GPR151 activ: 0

How did CCCNC(=O)c1cc(NCc2ccc3c(c2)OCO3)nc2ccccc12 do in these assays?
MITF inh: -4; TEAD-YAP block: -1; FBW7 act: 0; GPR151 activ: 0

What do the screens show for `Cc1csnc1NC(=O)c1c(N)nc2c(c1C(F)(F)F)OC1=C(CCC1)O2`?
MITF inh: 6; TEAD-YAP block: 96*; FBW7 act: 0; GPR151 activ: 1

What do the screens show for `COc1cc(Nc2nc(NCCN3CCOCC3)c3ncn(-c4ccsc4)c3n2)cc(OC)c1OC`?
MITF inh: -9; TEAD-YAP block: 49*; FBW7 act: 0; GPR151 activ: 1

Results for COc1ccc(CN2CCN(C(=O)c3cccc(OC)c3)CC2)cc1 ?
MITF inh: 27; TEAD-YAP block: 6; FBW7 act: 0; GPR151 activ: 1

Results for CC1=C(C(=O)Nc2ccccc2C)C(c2ccco2)C(C#N)=C(SCC(=O)c2ccc(C)cc2)N1 (configuration not stated) ?
MITF inh: 3; TEAD-YAP block: -3; FBW7 act: 0; GPR151 activ: 3

How did COc1ccc(C(NC(=O)c2cccc(OC)c2)c2cc(Cl)c3cccnc3c2O)cc1 (configuration not stated) do in these assays?
MITF inh: 10; TEAD-YAP block: 1; FBW7 act: 0; GPR151 activ: -1

What do the screens show for `NC(=O)c1ccc(-c2cc(NCCc3ccc(O)cc3)nc(N)n2)cc1`?
MITF inh: -8; TEAD-YAP block: -13; FBW7 act: 0; GPR151 activ: -2
